TDP1 cell noCPT: qHTS for Inhibitors of human tyrosyl-DNA phosphodiesterase 1 (TDP1): qHTS in cells in absence of CPT; AID 686978, 2013; actives 15% (n = 420,000); Potency, µM (top dose mostly 46.2 µM), for the others: top-dose activity change, negative = growth inhibition, usual class: inhibitors; DT40 Tdp1-/- hTDP1 cells, no CPT, ATP luminescence, 48 h; note: nearly all actives have a fitted effect of over 55% in size
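Readout: luminescence from CellTiter-Glo after 30 min in the dark at RT. Cells: DT40 Tdp1-/- with stable hTDP1, 400/well. Exposure: compounds alone, ≥48 hr, 37 °C.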
Gal4-VP16 FLuc: VP16 counterscreen qHTS for inhibitors of ROR gamma transcriptional activity | Drosophila S2 Gal4-VP16 UAS-luciferase, luminescence, 20 h | Potency, µM (highest dose often 53.6 µM), inactives show top-dose activity, negative = inhibition, actives largely listed as inhibitors | actives 3.5% (n = 310,000) | AID 2546, 2010;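 note: Gal4-VP16 expression switched on by copper sulfate through the metallothionein promoter; nearly all actives have a fitted effect of over 50% in size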
TDP1 block: qHTS Assay for Inhibitors of Tyrosyl-DNA Phosphodiesterase (TDP1). Tyrosyl-DNA phosphodiesterase 1 (Homo sapiens), Q9NUW8. recombinant TDP1, AlphaScreen DNA substrate cleavage. Potency, µM (top dose mostly 130 µM), without a hit: at the highest dose activity change, negative = inhibition, actives largely listed as inhibitors. actives 0.28% (n = 350,000); note: nearly all actives have a fitted effect of over 40% in size
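Tdp1 1 nM final; 15 min RT w/ cpd; substrate 15 nM, 5 min; beads 10 ug/ml, 10 min; AlphaScreen read. Neg ctrl: no enzyme.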
DT40 TDP1 CPT: qHTS for Inhibitors of human tyrosyl-DNA phosphodiesterase 1 (TDP1): qHTS in cells in presence of CPT; chicken DT40 Tdp1-/-;hTDP1 cells + 20 nM CPT, ATP luminescence, 48 h; Potency, µM (doses to about 46.2 µM), for inactives: top-dose activity change, negative = growth inhibition, most hits filed as inhibitors; actives 12% (n = 420,000); note: nearly all actives have a fitted effect of over 55% in size
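Chicken DT40 Tdp1-/- cells complemented with human TDP1, 400 cells/well, exposed to compounds plus 20 nM camptothecin for at least 48 h at 37 C; viability read as ATP content by CellTiter-Glo luminescence.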
RORgamma inh: qHTS for inhibitors of ROR gamma transcriptional activity; Nuclear receptor ROR-gamma (Mus musculus), P51450; Drosophila S2 Gal4-RORgamma UAS-luciferase reporter, 20 h; Potency, µM (top dose mostly 53.6 µM), for the others: at the top dose activity change, negative = inhibition, most hits filed as inhibitors; actives 5.4% (n = 310,000); AID 2551, 2010; note: nearly all actives have a fitted effect of over 60% in size
Target sequence (P51450 whole entry, looked up, the tested form may be a part): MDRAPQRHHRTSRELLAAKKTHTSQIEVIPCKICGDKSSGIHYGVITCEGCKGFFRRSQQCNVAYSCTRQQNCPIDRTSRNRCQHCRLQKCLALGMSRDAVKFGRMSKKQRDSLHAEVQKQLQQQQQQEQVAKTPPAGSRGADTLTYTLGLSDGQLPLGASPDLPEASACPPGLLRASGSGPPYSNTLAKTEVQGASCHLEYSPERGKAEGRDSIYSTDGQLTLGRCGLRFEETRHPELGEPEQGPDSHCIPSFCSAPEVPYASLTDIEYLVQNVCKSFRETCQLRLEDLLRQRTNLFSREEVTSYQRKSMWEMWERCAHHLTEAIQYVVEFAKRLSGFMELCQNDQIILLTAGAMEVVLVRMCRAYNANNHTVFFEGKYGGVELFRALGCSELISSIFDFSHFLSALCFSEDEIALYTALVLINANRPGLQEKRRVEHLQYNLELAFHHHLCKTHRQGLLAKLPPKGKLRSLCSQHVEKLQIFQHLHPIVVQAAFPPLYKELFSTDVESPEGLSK
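In this cell-based reporter format, copper sulfate (700 uM final) drives Gal4–ROR gamma fusion expression from a metallothionein promoter in Drosophila Schneider cells; compounds preincubated 1 hr, reporter read after 20 hr at ambient temperature.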
* = called active by the depositor; ? = inconclusive; / = not tested or not shown; [ ] = remark or other dose. Hits are enriched below; roughly 19% of the tested compounds scored in any of these assays. Calls come from the whole dose curve; as a rule, active = well fitted curve in the direction sought with a large enough effect; inconclusive = small, poorly fitted or top-dose-only effect, or another doubt; inactive = no such curve, though single readings can be large; an effect the other way counts as inactive or inconclusive. % is set by controls: 0 for no effect and ±100 for the full control effect; potency is the fitted concentration of half-maximal effect.

SMILES	TDP1 cell noCPT	Gal4-VP16 FLuc	TDP1 block	DT40 TDP1 CPT	RORgamma inh
O=C1CC(=O)N(Cc2ccco2)C(=O)N1	-1.0%	-1.3%	10µM*	6.0%	13.2%
COC(=O)c1c(SC)nc2ccccc2c1OCc1ccc(C)cc1C	25.9µM*	/	-5.3%	?	/
CCN1CCN(c2ccc(NC(=O)c3ccc(F)cc3)cc2Cl)CC1	20.8%	7.4%[10 µM]	5.3%	8.0%	4.4%
COCCCNC(=O)c1ccc2nc([C@@H]3O[C@H](CO)[C@H](O)[C@H](O)[C@H]3O)[nH]c2c1	-1.6%	/	/	-13.0%	/
CCOC(=O)c1ccc(NC2c3ccccc3C(=O)N2c2ccc(C)cn2)cc1 (centres undefined)	?	5.2%	-2.0%	?	-8.0%
COc1ccc(CCNc2ccc(C(CC(N)=O)NC(=O)Cc3cccc4ccccc34)cc2[N+](=O)[O-])cc1 (centres undefined)	?	-4.7%	6.2%	23.1µM*	-13.1%
CCCNC(=O)C1CCN(c2ccc(S(=O)(=O)N3CCOCC3)cc2Cl)CC1	-29.9%	10.1%	-4.5%[56.1 µM]	14.6µM*	?
CCc1nnc(NC(=O)CSc2nnc(COc3cccc(C)c3)o2)s1	5.1%	?	0.0%	-0.1%	-106.6%
NNC(=O)c1sc2cc(C(F)(F)F)cnc2c1-c1cccs1	-14.7%	?	/	-17.1%	10µM*
COCc1cc(C)nc2sc(C(=O)Nc3ccccc3C)c(N)c12	-26.9%	8.6%	0.6%	-16.0%	22.4%
CCCNC(=O)c1oc2ccc3c(c2c1C)C(O)CC(C)(C)O3 (centres undefined)	6.0%	-12.9%	/	-17.1%	-15.8%
Clc1ccccc1N1CCN(Cc2ccc(Br)o2)CC1	-27.3%	/	/	8.9%	/
Cc1ccc(-n2c(=S)[nH]c3c(oc4ccccc43)c2=O)cc1C	-17.9%	1.78µM*	11.0%	-2.7%	1.41µM*
CC(=O)N1CCC(C(=O)Nc2ccc(S(=O)(=O)N3CCC(C)CC3)cc2)CC1	?	-2.1%	3.4%	?	41.2%
Cc1c(CC(=O)N[C@@H](C)C(=O)O)c(=O)oc2c(C)c3occ(-c4ccccc4)c3cc12	-0.6%	-0.1%	/	10.0%	-0.3%
COc1cc2c(cc1OC)C(CNC(=O)C=Cc1cc(OC)c(OC)c(OC)c1)C2 (centres undefined)	18.4µM*	/	/	?	/
Cc1cc(C=O)c(C)n1-c1ccc(Cl)c(C(=O)O)c1	2.6%	4.3%	44.7µM*	-1.5%	18.0%
CCCS(=O)(=O)N1CCCC(C(=O)N2CCC(Cc3ccccc3)CC2)C1 (centres undefined)	14.6µM*	-2.7%	4.5%	?	1.3%
COc1ccc(C2=NC(c3ccccc3)CO2)cc1 (centres undefined)	/	12.6µM*	0.0%	/	10µM*
NC(=O)N=Nc1c2[nH]c3ccccc3nc-2c2ccccc12	8.2µM*	-29.6%	/	16.4µM*	?
CC(C)N(c1ccccc1)c1ccc(NC(=O)[C@@H]2O[C@H](CO)[C@@H](O)[C@H]2O)cc1	?	/	/	20.6µM*	/
OC(CN1CCCCC1)CN(c1ccccc1)c1ccccc1 (centres undefined)	25.9µM*	-4.0%	5.1%	?	6.4%
Cc1ccccc1N(C(=O)Cn1nnc(-c2ccc(F)cc2)n1)C(C(=O)NC(C)(C)C)c1ccncc1 (centres undefined)	-59.5%	-12.3%	5.6%	0.5%	17.3%
CCOC(=O)C1=NNC(C(=O)c2ccc(C)cc2)C1c1ccc(C)cc1 (centres undefined)	16.4µM*	-7.3%	5.6%	?	8.2%
Cn1cnnc1SCC(=O)Nc1ccccc1F	-0.1%	-4.8%	4.3%	0.4%	-1.0%
SMILES	TDP1 cell noCPT	Gal4-VP16 FLuc	TDP1 block	DT40 TDP1 CPT	RORgamma inh
CCOC(=O)C1=C(CC)Nc2ccccc2N=C1NC(=O)c1ccc(S(=O)(=O)N2CCOCC2)cc1	?	-13.9%	3.8%	?	-25.7%
O=C(CCc1ccccc1)NNC(=O)c1ccccn1	?	?	9.8%	?	10µM*
C=CCn1c(-c2cccn(Cc3cccc(Cl)c3)c2=O)n[nH]c1=S	-6.2%	?	-3.1%	1.4%	12.6µM*
O=C(Nc1ccccc1N1CCOCC1)c1ccc(N2CCOCC2)c([N+](=O)[O-])c1	?	4.7%	2.7%	?	20.6%
OC(c1ccccn1)c1c[nH]c2ccccc12 (centres undefined)	-21.0%	-4.3%	7.8%	-9.6%	-15.2%
Cc1ccc(N/C(N)=N/c2nc(C)cc(N3CCCCC3)n2)c(C)c1	2.59µM*	?	-0.6%	2.31µM*	-33.0%
CN(C)c1ccc(-c2ccccc2)nn1	?	-14.1%	5.6%	-22.2%	-27.3%
CC(C)c1ccc(N(CCc2ccccn2)C(=O)C(C)(C)C)cc1	14.6µM*	/	/	16.4µM*	/
CCOC(=O)[C@]12CCCC=C1N(CCC1=CCCCC1)C(=O)[C@H](CC(=O)NCCc1ccccc1OC)C2	13µM*	/	/	13µM*	/
O=C(C[C@@H]1C/C=C/CC[C@H](Cc2ccc(F)cc2)C(=O)O[C@H](c2ccccc2)CNC1=O)NCCO	-10.1%	/	0.1%	-0.6%	/
Cc1cccc(N2CCN(CC(O)COc3ccccc3Cl)CC2)c1 (centres undefined)	16.4µM*	-3.5%	12.5%	?	-5.4%
CCOC(=O)c1c(-c2ccccc2)csc1NC(=O)c1ccc(S(=O)(=O)N2CCOCC2)cc1	10.3µM*	-6.2%	0.0%	5.8µM*	1.5%
Clc1ccc(CSc2nncn2-c2ccc3c(c2)OCCO3)cc1	5.8µM*	0.3%	-4.1%	2.59µM*	-0.8%
CC(C)OC(=O)c1ccc(N2CCN(c3ccccc3F)CC2)nc1	18.4µM*	7.5%	/	?	28.1%
Cc1ccc(NC(=O)CCn2c(=O)oc3ccccc32)c(C)c1	-12.0%	1.3%	5.9%	10.0%	-9.2%
COC(=O)c1ccccc1NC(=S)N1CCC(N2CCCCC2)CC1	-14.2%	-3.8%	-4.6%	-25.9%	-9.5%
CCc1ccc(NC(=O)C2CCC(CNS(=O)(=O)c3ccc4c(c3)CC(C)N4C(C)=O)CC2)cc1 (centres undefined)	7.31µM*	/	-7.7%	20.6µM*	/
Cc1cc(C)n2nc(N)c(N=Nc3cccc(Cl)c3)c2n1	?	?	5.3%	2.2%	?

Bioassay records: PubChem, National Center for Advancing Translational Sciences (NCATS)
